Screens from PubChem BioAssay.
This is a sample that favours compounds with a hit; in the whole collection about 2.3% have one here.
POLI inh = blocks human DNA polymerase iota activity. Q9UNA4. Pol iota fluorescent replication assay, 10 min. Potency, µM (titrated, usually from 115 µM), without a hit: top-dose activity, negative = inhibition, hits mostly inhibitors. 1% of 390,000 active
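Fluorescent replication assay read twice, at 0 min and 10 min after adding 50 nM (final) substrate. Enzyme (10 nM) and compounds were first incubated 15 min at room temperature; enzyme-free buffer wells were negative controls.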
Pol kappa inh-1 = blocks human DNA polymerase kappa activity; Q9UBT6; purified Pol kappa, fluorescent DNA synthesis assay, 10 min; Potency, µM (titrated, usually from 107 µM), inactives show at the highest dose activity, negative = inhibition, hits mostly inhibitors; 0.53% of 400,000 active; note: % is set by controls: 0 for no effect and ±100 for the full control effect
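Fluorescent qHTS in 1536-well format: enzyme (10 nM) and compound sat 15 min at room temperature before 50 nM substrate (final) was added. Signal taken at 0 and 10 min; no-enzyme buffer wells were negative controls.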
WRN helicase inh = blocks human WRN helicase; WRN helicase unwinding, fluorescent forked duplex, kinetic; Potency, µM (top dose mostly 114 µM), inactives show at the highest dose activity change, negative = inhibition, most hits filed as inhibitors; 0.46% of 360,000 active; AID 651768; note: % is set by controls: 0 for no effect and ±100 for the full control effect; nearly all actives have a fitted effect of over 55% in size
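Primary qHTS, 1536-well format. 20 nM WRN + compound, 15 min RT; start with 100 nM forked fluorophore/quencher duplex, 2 mM ATP (final); kinetic read ex 525/em 598 nm.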
Pol eta inh-1 = DNA polymerase eta (human) inhibition; Q9Y253; recombinant Pol eta, fluorescent DNA replication assay; Potency, µM (series often up to 114 µM), inactives show at the top dose activity change, negative = inhibition, usual class: inhibitors; 1.2% of 390,000 active; AID 588591; note: % is set by controls: 0 for no effect and ±100 for the full control effect
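Pol eta at 10 nM preincubated with compounds 15 min at room temperature; reaction started with fluorescent substrate (50 nM final) and read kinetically at 0 and 10 min.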
POLB inh = blocks human DNA polymerase beta activity. P06746. Pol beta primer extension/strand displacement, fluorescence kinetic. Potency, µM (top dose mostly 114 µM), for the others: at the top dose activity change, negative = inhibition, hits mostly inhibitors. 1.3% of 340,000 active. AID 485314; note: % is set by controls: 0 for no effect and ±100 for the full control effect
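Pol beta (10 nM) and compounds were preincubated 15 min at room temperature, then 50 nM substrate (final) started primer extension/strand displacement. Reads were taken at 0 and 10 min; concentration-response data were fitted to a four-parameter Hill equation.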
PGK validate = validation of Trypanosoma brucei phosphoglycerate kinase inhibitors; TbPGK coupled GAPDH assay, Kinase-Glo luminescence; AID 686980; Potency, µM (doses to about 57.5 µM), for inactives: at the highest dose activity change, negative = inhibition, hits mostly inhibitors; shares compounds with Pol kappa inh-1; 79% of 500 active; note: % is set by controls: 0 for no effect and ±100 for the full control effect; nearly all actives have a fitted effect of over 65% in size
Target sequence (P07378 whole entry, looked up): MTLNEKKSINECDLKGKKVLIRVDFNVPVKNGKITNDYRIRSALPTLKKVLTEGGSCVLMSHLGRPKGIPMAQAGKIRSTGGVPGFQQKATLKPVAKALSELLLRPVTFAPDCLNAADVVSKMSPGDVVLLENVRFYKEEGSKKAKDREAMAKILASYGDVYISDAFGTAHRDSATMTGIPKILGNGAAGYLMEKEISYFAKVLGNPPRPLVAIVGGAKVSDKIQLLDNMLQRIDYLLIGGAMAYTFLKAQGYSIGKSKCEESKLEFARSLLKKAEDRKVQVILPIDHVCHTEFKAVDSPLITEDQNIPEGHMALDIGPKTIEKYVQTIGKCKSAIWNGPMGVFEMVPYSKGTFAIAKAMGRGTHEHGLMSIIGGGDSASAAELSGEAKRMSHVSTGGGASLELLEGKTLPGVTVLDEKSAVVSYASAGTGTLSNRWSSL
Pol iota confirm = Human Pol iota inhibitor confirmatory assay; shares compounds with Pol kappa inh-1; Pol iota primer extension, TAMRA/BHQ fluorescence; Potency, µM, hits mostly inhibitors; 77% of 1,500 active; AID 720496
Pol kappa inh-2 = confirmation of human DNA polymerase kappa inhibitors | 76% of 920 active | Potency, µM, actives largely listed as inhibitors | purified Pol-kappa, fluorescent strand-displacement substrate | shares compounds with Pol eta inh-1
Pol eta inh-2 = confirmation of human DNA polymerase eta inhibitors; shares compounds with Pol eta inh-1; Pol eta primer extension, TAMRA/BHQ fluorescence, 10 min; Potency, µM, hits mostly inhibitors; 64% of 2,600 active; AID 720502
Numbers without * were called inactive; ? = inconclusive; nt = no result shown; [ ] = remark or other dose. Calls come from the whole dose curve; as a rule, active = well fitted curve in the direction sought with a large enough effect; inconclusive = small, poorly fitted or top-dose-only effect, or another doubt; inactive = no such curve, though single readings can be large; an effect the other way counts as inactive or inconclusive. Potency is the fitted concentration of half-maximal effect.

SMILES | POLI inh | Pol kappa inh-1 | WRN helicase inh | Pol eta inh-1 | POLB inh | Pol iota confirm | Pol eta inh-2 | others
CCc1ccc(S(=O)(=O)/N=C2\C=C(Nc3cccc(C(=O)O)c3)C(=O)c3ccccc32)cc1 | 1.1µM* | -24% | ? | 22µM* | ? | 75* | 60*
O=c1c2[nH]c3ccccc3c2nc(SCc2cccc(F)c2)n1-c1ccccc1 | 10% | -3%[60.1 µM] | nt | -10% | 0% | nt | nt
O=C(O)C1(C(=O)O)CCC1 | -3% | -18% | 0% | -2% | nt | nt | nt
COCCN=c1scc(-c2ccco2)n1/N=C/c1ccc(O)c(O)c1O | 2µM* | 0% | 28µM* | 4.5µM* | 2.8µM* | 11* | 9.5*
Cc1cc2c(s1)c1cnn(CC(=O)N3CCOCC3)c(=O)c1n2C | 15% | -7% | nt | nt | nt | nt | nt
C=CCn1c(O)c(N=NC(=O)CNC(=O)/C=C/c2ccco2)c2ccccc21 | 28µM* | ? | ? | 50µM* | 14µM* | 38* | 76*
O=C1c2ccccc2-c2onc3ccc(N4CCCC4)c1c23 | 35µM* | -21% | 22µM* | ? | 79µM* | 60* | ? | Pol kappa inh-2=?
COc1ccccc1-c1nc2c(c(SCC(=O)Nc3ccc(C)c(C)c3)n1)Cc1c(CO)cnc(C)c1O2 | -2% | -11% | nt | ? | 0% | ? | ?
O=S(=O)(c1ccc2nc(-c3ccco3)c(-c3ccco3)nc2c1)N1CCOCC1 | ? | ? | ? | 14µM* | 28µM* | 42* | 24* | Pol kappa inh-2=9.5*
Cc1nn(C(C)C(=O)NC2C(=O)N3C(C(=O)O)=C(CSc4nnnn4C)CSC23)cc1Cl (centres undefined) | 16µM* | ? | -12%[11.6 µM] | 20µM* | 25µM* | nt | ? | PGK validate=-25%
O=[N+]([O-])c1cc(/C=N/n2c(-c3ccncc3)n[nH]c2=S)ccc1Cl | 13µM* | ? | ? | 50µM* | 2.5µM* | 17* | 43*
O=C(O)C1Nc2c(Cl)cc(Cl)c(Cl)c2C2C=CCC12 (centres undefined) | 10µM* | 28µM* | 40µM* | 14µM* | nt | 21* | 24*
O=C1ON=C(c2ccccc2)/C1=C/c1ccc(-c2ccccc2[N+](=O)[O-])o1 | ? | -24% | ? | 22µM* | -27% | ? | 48*
Cc1ccc(COC(=O)Cc2coc3cc(O)ccc23)cc1 | ? | 4% | -3% | -19% | ? | nt | nt
CCSc1ccc(C(=O)NCC(=O)O)cc1 | 38% | 1% | 12% | 9% | 5% | nt | nt
O=C1CCCC(O)=C1N=Nc1cccc(C(=O)O)c1 | 14µM* | 50µM* | ? | 10µM* | 10µM* | 34* | 27*
O=C(COC(=O)Cc1ccc(Cl)cc1)NCc1ccco1 | 22µM* | 79µM* | ? | 8.9µM* | nt | 19* | 19* | Pol kappa inh-2=11*
Cc1ccc(S(=O)(=O)N2CCN(c3nc(-c4cccs4)nc(C)c3C)CC2)cc1 | -3% | -16% | nt | nt | nt | nt | nt
O=C(O)c1ccc(/C=N/NC(=O)c2ccc(CN3c4cccc5cccc(c45)S3(=O)=O)cc2)cc1 | 25µM* | ? | ? | 22µM* | ? | ? | 60*
CCn1nc(-c2ccccc2C)nc2c(=O)n(C)c(=O)nc1-2 | -90% | 2% | nt | nt | nt | 1.2* | 3.8*
O=C(CCNC(=O)c1ccc(Br)cc1)NCc1ccco1 | -18% | 1% | -15% | -12% | nt | nt | nt
CCCCN(C(=O)c1cc(-c2ccco2)nc2ccccc12)c1c(N)n(CCC)c(=O)[nH]c1=O | 25µM* | 79µM* | ? | 20µM* | nt | 34* | 48* | Pol kappa inh-2=38*
COc1ccc(CN(Cc2ccccc2)C(=O)c2ccco2)cc1COc1ccc(NC(C)=O)cc1 | -19% | 3% | nt | nt | nt | nt | nt
C=C(C)C(=O)Nc1ccc2c(c1)OCCOCCOCCO2 | ? | 79µM* | ? | 22µM* | 10µM* | nt | 19* | PGK validate=?
O=C(O)c1ccc(/C=N/NC(=O)c2cc(-c3ccc4c5c(cccc35)CC4)n[nH]2)cc1 | ? | ? | ? | 25µM* | 28µM* | 60* | 38* | Pol kappa inh-2=12*
SMILES | POLI inh | Pol kappa inh-1 | WRN helicase inh | Pol eta inh-1 | POLB inh | Pol iota confirm | Pol eta inh-2 | others
Cc1[nH][nH]c(=O)c1C(c1ccc(-c2cccc(C(=O)O)c2)o1)c1c(C)[nH][nH]c1=O | 2.2µM* | 89µM* | ? | 13µM* | 20µM* | 67* | 30*
COc1ccc(C2c3c(oc4ccccc4c3=O)C(=O)N2CCN2CCOCC2)cc1OC (centres undefined) | 16% | 3% | -3% | -13% | nt | nt | nt
O=C(O)CCCCCn1c(SCC(=O)N2CCCC2)nc2ccsc2c1=O | ? | -5% | 3% | -10% | 25% | nt | nt
O=C1CCSC2(C(=O)N(Cc3ccc(F)cc3)c3ccccc32)N1c1ccc(Cl)cc1 (centres undefined) | -15% | -3% | nt | -8% | -18% | nt | nt
Cc1cccc2c(C(O)c3cn(C)c4ccccc34)c[nH]c12 (centres undefined) | 33% | -12% | nt | nt | nt | nt | nt
O=[N+]([O-])c1ccc(/C=C2\C=Cc3ccccc32)cc1 | -1% | 3% | nt | nt | nt | nt | nt
COc1ccc(Cc2nc3ccccc3n2CC(=O)N/N=C/c2ccc(C)cc2O)cc1OC | 20µM* | ? | -20%[11.6 µM] | ? | 7.9µM* | 9.5* | 67* | Pol kappa inh-2=30*
O=C(Cc1cccs1)Nc1nnc(SCc2ccc(C(F)(F)F)cc2)s1 | 6% | -17% | ? | ? | ? | nt | nt
Cc1cc(Cl)ccc1OCC(=O)N(Cc1ccc(N(C)C)cc1)CC1CCCO1 (centres undefined) | 7% | -19% | nt | -21% | 8% | nt | nt
Cc1ccc(S(=O)(=O)N(CC(=O)O)Cc2ccco2)cc1 | 28µM* | ? | -32% | 18µM* | ? | 67* | 19*
Brc1cccc[n+]1CCCC[n+]1ccccc1Br | ? | -6% | nt | nt | nt | nt | nt
